Experimental data as given in PubChem BioAssay (Tox21).
Inconclusive results are not listed. The source made the active and inactive calls. Unless noted, the call rests on the fitted dose curve; in most records, active means well fitted curve in the direction sought with a large enough effect in the repeat runs; inconclusive means weak or mixed curves; inactive means no such curve, though single readings can be large; an effect the other way counts as inactive or inconclusive.

Experiments:
[1] = target: Nuclear receptor subfamily 1 group I member 3 (Homo sapiens) (UniProt Q14994); test: qHTS assay to identify small molecule agonists of the constitutive androstane receptor (CAR) signaling pathway (AID 1224839); further: nearly all actives have a fitted effect of over 15% in size
Procedure, shortened: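 A 15-concentration quantitative screen uses HepG2 cells co-transfected stably with human CAR and CYP2B6-2.2kb reporter. Treatment lasts 24 h with 0.75 uM PK11195 final present; ONE-Glo luminescence is the signal.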

[2] = qHTS assay to identify small molecule antagonists of the estrogen related receptor signaling pathway with the pleiotropic PPARgamma coactivator (PGC) from Tox21 10K library - cell viability counter screen (AID 1224840; active means well fitted cell-killing curve with a large enough effect in the repeat runs, not every such curve was filed as active; further: nearly all actives have a fitted effect of over 40% in size)
Procedure, shortened: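 Fluorescence read-out of CellTiter-Fluor viability reagent, added after cells had been exposed to compound in DMSO for 17.5 h at 37 C; 30 min development at 37 C/5% CO2. Cells: PGC/ERR line, 2,000/well.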

[3] = qHTS assay to identify small molecule antagonists of the estrogen related receptor signaling pathway with the pleiotropic PPARgamma coactivator (PGC) from Tox21 10K library (AID 1224841; call rule not given here; further: actives are mostly falling curves and most rising ones were filed inactive; nearly all actives have a fitted effect of over 50% in size)
Procedure, shortened: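 Luminescence read-out (One-Glo luciferase reagent, 30 min at room temperature) from PGC/ERR cells exposed to DMSO-dissolved test compounds for 18 h at 37 C; cells, 2,000 per well, had been preincubated 6 h before compound transfer.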

[4] = qHTS assay to identify small molecule agonists of the estrogen related receptor signaling pathway with the pleiotropic PPARgamma coactivator (PGC) from Tox21 10K library (AID 1224842); further: nearly all actives have a fitted effect of over 15% in size
Procedure, shortened: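 PGC/ERR reporter cell line, 2,000 cells per well, incubated 6 h at 37 C before 23 nL compound in DMSO was added. After 18 h at 37 C, One-Glo luminescence read following 30 min at room temperature.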

[5] = qHTS assay to identify small molecule agonists of the hypoxia (HIF-1) signaling pathway - cell viability counter screen (AID 1224844; calls by dose curve; further: nearly all actives have a fitted effect of over 50% in size)
Procedure, shortened: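 CellTiter-Glo luminescence read-out, 30 min RT, taken in the same wells as the beta-lactamase HRE reporter assay; HRE-bla ME-180 cells, 0.5% dialyzed FBS, 17 hr compound treatment at 37C, 5% CO2.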

[6] = qHTS assay to identify small molecule agonists of H2AX (AID 1224845; active means well fitted activation curve with a large enough effect in the signal ratio in the repeat runs, not every such curve was filed as active; the % refers to the signal ratio)
Procedure, shortened: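 Wild-type CHO-K1 cells, plated overnight, exposed 3hr at 37C to 15 concentrations (0.76% DMSO final). Lysed, then HTRF anti-pH2AX (S139) cryptate and anti-H2AX-d2 antibodies, 24 hr room temperature; 665/620 nm emission read.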

[7] = qHTS assay to identify small molecule agonists of the hypoxia (HIF-1) signaling pathway (AID 1224846; active means well fitted activation curve with a large enough effect in the signal ratio in the repeat runs, not every such curve was filed as active; the % refers to the signal ratio)
Procedure, shortened: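 Beta-lactamase FRET read-out (CCF4-AM substrate) from ME-180 cells carrying an HRE-driven bla reporter, after 17 hrs compound exposure at 37C/5% CO2. Cells were seeded at 2,000 per well in 0.5% dialyzed FBS medium and preincubated 5 hrs.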

[8] = qHTS assay to identify small molecule agonists of H2AX - cell viability counter screen (AID 1224847; calls by dose curve; further: top concentration of the series differs between compounds; nearly all actives have a fitted effect of over 30% in size)
Procedure, shortened: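 We seed wild-type CHO-K1 cells overnight, treat them for 3 hr at 37C with compounds in 15-concentration series, and quantify remaining viability by CellTiter-Glo luminescence.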

[9] = qHTS assay to identify small molecule antagonists of the estrogen related receptor (ERR) signaling pathway from Tox21 library (AID 1224848); further: nearly all actives have a fitted effect of over 50% in size
Procedure, shortened: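 Compounds dissolved in DMSO are pin-transferred onto ERR reporter cells (2,000 per well) that have settled for 6 h at 37 C. Plates then incubate 18 h at 37 C before ONE-Glo luciferase reagent and a luminescence read 30 min later.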

[10] = qHTS assay to identify small molecule agonists of the estrogen related receptor (ERR) signaling pathway from Tox21 library (AID 1224849; calls by dose curve; further: nearly all actives have a fitted effect of over 15% in size); conditions: ERR reporter cell line, ONE-Glo luciferase, 18 h; at 92.4 µM (top of the series) unless noted
Procedure, shortened: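 Luminescence readout (ONE-Glo, 30 min RT) after 18 h compound exposure at 37 C of NTP-supplied ERR reporter cells; cells were plated 6 h before compound addition by pin tool.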

[11] = qHTS RealTime-Glo MT Cell Viability Assay in HepG2 cells - 24 hour (AID 1224867); further: nearly all actives have a fitted effect of over 50% in size
Procedure, shortened: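 Cells + NanoLuc/prosubstrate dispensed (600 cells/well) → 5 h at 37 C/5% CO2 → compounds in DMSO transferred → 40 h incubation at 37 C, luminescence read at 0, 8, 16, 24, 32, 40 h.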

[12] = qHTS RealTime-Glo MT Cell Viability Assay in HEK293 cells - 32 hour (AID 1224868)
Procedure, shortened: (§1)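 Tox21 10K qHTS, HEK293, 600 cells/well, RealTime-Glo reagent co-dispensed with cells; 5 h preincubation, compound by pintool, 37 C, luminescence at 0–40 h.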

[13] = A CellTox Green Cytotoxicity Assay to monitor cytotoxicity in HEK293 cells - 0 hour (AID 1224869); further: nearly all actives have a fitted effect of over 50% in size
Procedure, shortened: (§2)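 Read-out: fluorescence of a cell-impermeant cyanine dye staining DNA of dead cells, proportional to cytotoxicity. HEK293, 600 cells/well with reagent, compound (23 nL DMSO) added after 5 h; reads at 0, 8, 16, 24, 32, 40 h.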

[14] = qHTS RealTime-Glo MT Cell Viability Assay in HepG2 cells - 40 hour (AID 1224870); further: nearly all actives have a fitted effect of over 50% in size
Procedure, shortened: (§3)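 HepG2 cells (600/well) mixed with RealTime-Glo MT reagent, settled 5 h at 37 C/5% CO2 before compound addition. Nonlytic NanoLuc luminescence from viable-cell prosubstrate reduction read repeatedly during 40 h treatment at 37 C.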

[15] = A CellTox Green Cytotoxicity Assay to monitor cytotoxicity in HEK293 cells - 40 hour (AID 1224871); further: nearly all actives have a fitted effect of over 45% in size
Procedure, shortened: as §2

[16] = qHTS RealTime-Glo MT Cell Viability Assay in HEK293 cells - 16 hour (AID 1224872)
Procedure, shortened: as §1

[17] = qHTS RealTime-Glo MT Cell Viability Assay in HepG2 cells - 8 hour (AID 1224873); further: nearly all actives have a fitted effect of over 55% in size
Procedure, shortened: as §3

[18] = qHTS RealTime-Glo MT Cell Viability Assay in HEK293 cells - 40 hour (AID 1224874); conditions: RealTime-Glo luminescence; max response: active compounds read low; further: nearly all actives have a fitted effect of over 50% in size
Procedure, shortened: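 Luminescence readout at each listed time point; HEK293, 600 cells/well, RealTime-Glo MT reagent added with cells; compounds pinned (23 nL in DMSO) after 5 h at 37 C; continuous culture at 37 C.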

[19] = A CellTox Green Cytotoxicity Assay to monitor cytotoxicity in HEK293 cells - 24 hour (AID 1224875); further: nearly all actives have a fitted effect of over 45% in size
Procedure, shortened: as §2

[20] = target: Thyrotropin receptor (Homo sapiens) (UniProt P16473); test: qHTS assay to identify small molecule agonists of the thyroid stimulating hormone receptor (TSHR) signaling pathway (AID 1224843; calls by dose curve; further: nearly all actives have a fitted effect of over 45% in size)
Procedure, shortened: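 HEK293/TSHR, 800 cells/well; cpd 30 min RT; add cAMP-d2 + anti-cAMP-cryptate, 1 h RT; fluorescence read on plate reader. 15-pt titration, n=3.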
On the % scale 0 is the no-effect control and ±100 the full control effect.

Chain of Nuclear receptor subfamily 1 group I member 3 (Homo sapiens) (Q14994 whole entry, looked up): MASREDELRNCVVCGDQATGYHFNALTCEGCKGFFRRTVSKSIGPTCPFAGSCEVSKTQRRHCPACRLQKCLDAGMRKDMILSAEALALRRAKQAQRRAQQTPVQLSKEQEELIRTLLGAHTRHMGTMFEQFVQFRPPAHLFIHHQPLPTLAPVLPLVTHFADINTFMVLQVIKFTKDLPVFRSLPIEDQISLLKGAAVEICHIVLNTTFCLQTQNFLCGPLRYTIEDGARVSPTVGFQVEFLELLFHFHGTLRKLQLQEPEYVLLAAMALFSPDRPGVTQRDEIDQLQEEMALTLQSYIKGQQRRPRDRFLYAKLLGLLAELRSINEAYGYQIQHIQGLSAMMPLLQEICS
Chain of Thyrotropin receptor (Homo sapiens) (P16473 whole entry, looked up): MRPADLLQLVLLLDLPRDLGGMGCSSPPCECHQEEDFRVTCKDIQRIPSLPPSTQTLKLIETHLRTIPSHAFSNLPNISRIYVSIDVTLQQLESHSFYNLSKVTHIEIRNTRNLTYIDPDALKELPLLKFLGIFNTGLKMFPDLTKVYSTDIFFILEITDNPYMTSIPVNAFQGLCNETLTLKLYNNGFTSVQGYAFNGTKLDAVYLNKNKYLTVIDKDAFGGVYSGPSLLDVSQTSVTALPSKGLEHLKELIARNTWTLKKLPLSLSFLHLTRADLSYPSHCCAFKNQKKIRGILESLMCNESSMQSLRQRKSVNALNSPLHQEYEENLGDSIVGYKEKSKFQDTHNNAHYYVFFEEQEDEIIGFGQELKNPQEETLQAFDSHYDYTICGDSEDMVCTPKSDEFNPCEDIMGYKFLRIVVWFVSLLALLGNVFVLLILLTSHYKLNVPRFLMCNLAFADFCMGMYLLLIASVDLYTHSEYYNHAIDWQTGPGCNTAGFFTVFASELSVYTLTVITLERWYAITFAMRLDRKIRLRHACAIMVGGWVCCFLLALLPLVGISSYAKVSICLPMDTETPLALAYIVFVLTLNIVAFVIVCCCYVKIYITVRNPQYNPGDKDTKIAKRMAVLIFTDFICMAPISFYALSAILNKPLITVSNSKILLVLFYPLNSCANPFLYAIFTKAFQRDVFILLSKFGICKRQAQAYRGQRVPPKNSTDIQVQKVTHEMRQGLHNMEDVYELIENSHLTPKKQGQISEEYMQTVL

CCCC(=O)OCCC(C)CCC=C(C)C (stereo not given)
inactive: Potency [1] | outcome [2] | outcome [3] | outcome [4] | outcome [5] | outcome [6] | outcome [7] | outcome [8] | Potency [9] | activity change, positive = activation [10] -4.9% | outcome [11] | Potency [12] | Potency [13] | outcome [14] | Potency [15] | Potency [16] | outcome [17] | max response [18] 0.963% | Potency [19]

O=Cc1ccccc1Cl
inactive: Potency [1] | outcome [2] | outcome [3] | outcome [4] | outcome [5] | outcome [6] | outcome [7] | outcome [8] | Potency [9] | activity change, positive = activation [10] 4.09% | outcome [11] | Potency [12] | outcome [14] | Potency [16] | outcome [17] | max response [18] 4.59%

OC[C@@H](O)C(O)[C@@H](O)CO (stereo not given in full)
inactive: Potency [1] | outcome [2] | outcome [3] | outcome [4] | outcome [5] | outcome [6] | outcome [7] | outcome [8] | Potency [9] | activity change, positive = activation [10] 9.91% | outcome [11] | Potency [12] | Potency [13] | outcome [14] | Potency [15] | Potency [16] | outcome [17] | max response [18] -0.153%

CC(C)C[C@@H]1[C@H](c2ccccc2)OC(=O)N1CCCN1CCCCCC1
inactive: Potency [1] | outcome [2] | outcome [3] | outcome [4] | outcome [6] | outcome [8] | Potency [9] | activity change, positive = activation [10] 0.937% [at 42.5 µM] | outcome [11] | Potency [13] | outcome [14] | Potency [15] | outcome [17]

C/C=C(\C)C(=O)OCCc1ccccc1
inactive: Potency [1] | outcome [2] | outcome [3] | outcome [4] | outcome [6] | outcome [7] | outcome [8] | Potency [9] | activity change, positive = activation [10] 9.96% | outcome [11] | Potency [12] | Potency [13] | outcome [14] | Potency [16] | outcome [17] | max response [18] -3.34%

c1ccc(-c2nn[nH]n2)cc1
inactive: Potency [1] | outcome [2] | outcome [3] | outcome [4] | outcome [6] | Potency [9] | activity change, positive = activation [10] 8.29% | Potency [12] | Potency [13] | outcome [14] | Potency [15] | Potency [16] | outcome [17] | max response [18] 6% | Potency [19]

CCC/C=C(\C=O)CC
inactive: Potency [1] | outcome [2] | outcome [20] | outcome [5] | outcome [6] | outcome [7] | outcome [8] | outcome [11] | Potency [12] | Potency [13] | outcome [14] | Potency [15] | Potency [16] | outcome [17] | max response [18] -24.3% | Potency [19]

CN(C)CCCO[C@@H]1[C@H]2OC(C)(C)O[C@H]2O[C@@H]1C(O)CO (stereo not given in full)
inactive: Potency [1] | outcome [2] | outcome [3] | outcome [4] | outcome [5] | outcome [6] | outcome [8] | Potency [9] | activity change, positive = activation [10] 6.19% [at 42.5 µM] | outcome [11] | Potency [12] | outcome [14] | Potency [15] | Potency [16] | outcome [17] | max response [18] 0.847% | Potency [19]
